Data on 8 compounds can be found in PubChem BioAssay (Tox21).

Values joined by “and” are separate entries in the source; they are usually repeats but may differ in a detail not shown here. Equal entries are not always repeated. Results filed as inconclusive are left out. The source holds several records for some structures; these can differ, active in one and inactive in another. Active and inactive are the calls of the source. Unless noted, calls come from the whole dose curve.

A short description of assay [1]: Nuclear factor erythroid 2-related factor 2/antioxidant responsive element (Nrf2/ARE) small molecule agonists: qHTS cell viability counter screen in human keratinocytes (AID 1919968; active = well fitted curve in the direction sought with a large enough effect in the repeat runs; an effect the other way counts as inactive or inconclusive; note: nearly all actives have a fitted effect of over 55% in size; note: potency is the fitted concentration of half-maximal effect). The gist of the method: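 KeratinoSens HaCaT cells, 1,500/well, preincubated 5 h, then exposed to compounds in DMSO for 23 h at 37 C/5% CO2. Viability read as CellTiter-Fluor fluorescence after 1 h, in the same wells as the ARE-luciferase read.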
On the technique in general: In qHTS, concentration-response curves come from the screen itself.

Assay [2] deals with Gonadotropin-releasing hormone receptor (Homo sapiens) (UniProt P30968). The assay can be described thus: Human gonadotropin-releasing hormone receptor (GnRHR) small molecule agonists, calcium flux assay in GnRHR-HEK293 cells (AID 1920063). Note: nearly all actives have a fitted effect of over 35% in size. Note: potency is the fitted concentration of half-maximal effect. The essentials: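 HEK293 cells stably expressing human GnRHR were dye-loaded for 1 h at 37 C. Compound was added in agonist mode and fluorescence (Ex/Em 480/540) recorded kinetically for 3 min. Fifteen concentrations, triplicates.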
For orientation: Calcium assays in cells follow changes in intracellular calcium, usually with a dye or a luminescent sensor.

Assay [3] has as its target KiSS-1 receptor (Homo sapiens) (UniProt Q969F8). As to the kind of experiment: Human kisspeptin (KISS1R) small molecule agonists, calcium flux assay in KISS1R-HEK293 cells (AID 1920064; active = well fitted curve in the direction sought with a large enough effect in the repeat runs; an effect the other way counts as inactive or inconclusive). The gist of the method:
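HEK293 cells stably expressing human KISS1R were loaded with calcium dye for 1 h at 37 C, then given compound; fluorescence (Ex/Em 480/540) was read kinetically for 3 min. Fifteen concentrations, triplicate.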

A short description of assay [4]: G protein-coupled receptor (GPCR) small molecule agonists, calcium flux assay: HEK293 wild type cell line counter screen (AID 1920065). The gist of the method:
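Wild-type HEK293 cells plated 18 h, loaded with calcium dye 1 h at 37 C, then compounds added in agonist mode (ATP as positive control). Kinetic fluorescence Ex/Em 480/540 recorded 3 min at 1 sec intervals; 15 concentrations, triplicate.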

Assay [5] can be described thus: p53 small molecule agonists, cell-based qHTS assay with human liver microsomes: qHTS cell viability counter screen (AID 1963579). Note: nearly all actives have a fitted effect of over 45% in size. Note: potency is the fitted concentration of half-maximal effect. The essentials:
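After the 460/530 nm beta-lactamase read, CellTiter-Glo was added to the same wells and luminescence measured after 30 min at room temperature, giving viability of p53RE-bla cells treated 16 h with compounds plus microsomes and NADPH.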

Assay [6] is described as follows: p53 small molecule agonists, cell-based qHTS assay with rat liver microsomes: qHTS cell viability counter screen (AID 1963580). Note: nearly all actives have a fitted effect of over 45% in size. The essentials:
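HCT-116 p53RE-bla, 4,000 cells/well, 5 h pre-incubation; cpd + rat liver microsomes 0.5 mg/mL + NADPH 0.5 mg/mL (final); 16 h, 37 C; CellTiter-Glo, 30 min RT; luminescence.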

Assay [7] is described as follows: p53 small molecule agonists, cell-based qHTS assay: qHTS cell viability counter screen (AID 1963581). Note: nearly all actives have a fitted effect of over 45% in size. Note: potency is the fitted concentration of half-maximal effect. The gist of the method: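 p53RE-bla HCT-116 cells, compounds added 5 h after plating and incubated 16 h at 37 C. Cytotoxicity measured in the same wells as intracellular ATP by CellTiter-Glo luminescence after 30 min at room temperature.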
Assay [8] has as its target 5-hydroxytryptamine receptor 2A (Homo sapiens) (UniProt P28223). The assay can be described thus: 5-hydroxytryptamine receptor 2A (HTR2A) small molecule antagonists, cell-based qHTS assay (AID 1963586). Note: nearly all actives have a fitted effect of over 45% in size. Note: potency is the fitted concentration of half-maximal effect. The gist of the method: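 Antagonist-mode intracellular calcium assay: DOI (4 nM) added after 5 min compound pre-incubation at room temperature to dye-loaded HTR2A-CHO cells. Fluorescence followed for 3 min, sampled every second.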

Assay [9] shares this target. The assay can be described thus: 5-hydroxytryptamine receptor 2A (HTR2A) small molecule agonists, cell-based qHTS assay (AID 1963587). Note: nearly all actives have a fitted effect of over 30% in size. Note: potency is the fitted concentration of half-maximal effect. The gist of the method:
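Kinetic calcium-flux fluorescence (2 min, 1 sec intervals) after compound addition in agonist mode. HTR2A-CHO cells were cultured 18 h, then dye-loaded 1 h at 37 C.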

The target of assay [10] is Muscarinic acetylcholine receptor M1 (Homo sapiens) (UniProt P11229). As to the kind of experiment: Cholinergic receptor muscarinic 1 (CHRM1) small molecule antagonists, cell-based qHTS assay (AID 1963588). Note: nearly all actives have a fitted effect of over 40% in size. The gist of the method: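 CHRM1-CHO calcium-flux assay, antagonist mode. Cells were seeded 18 h, dye-loaded 1 h at 37 C and given compound for 5 min at RT, then acetylcholine was added at 50nM. FDSS fluorescence was read 3 min; 15 concentrations, three runs.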

Assay [11] is described as follows: cAMP Responsive Elements (CRE) small molecule agonists, cell-based qHTS assay (AID 1963590). The gist of the method: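 CRE-bla HEK 293T cells, 2,000/well in DMEM with 10% dialyzed FBS and 25 mM HEPES, pre-incubated 18 h at 37 C, then exposed to compound 3 h at 37 C. Beta-lactamase reporter read with LiveBLAzer B/G FRET substrate after 2 h at room temperature.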

Assay [12] is described as follows: cAMP Responsive Elements (CRE) small molecule antagonists, cell-based qHTS assay (AID 1963591; active = well fitted inhibition curve with a large enough effect in the signal ratio in the repeat runs, not every such curve was filed as active; the % refers to the signal ratio). The essentials:
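CRE-bla HEK293T cells plated 18 h, then given compound plus NKH477 at 0.25 uM final for 3 h at 37C. Beta-lactamase reporter read with LiveBLAzer B/G FRET substrate after 2 h at room temperature.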

The target of assay [13] is Beta-2 adrenergic receptor (Homo sapiens) (UniProt P07550). As to the kind of experiment: Adrenergic beta2 receptor (ADRB2) small molecule antagonists, cell-based qHTS assay (AID 1963592). Note: nearly all actives have a fitted effect of over 50% in size. Note: potency is the fitted concentration of half-maximal effect. The gist of the method: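 Cells (CHO, stable ADRB2 overexpression) incubated 18-20hr at 37C; compounds added from DMSO; agonist mix (1nM isoproterenol, 100uM IBMX, 25uM Ro-20-1724) added; 0.5hr RT; d2-cAMP and anti-cAMP-cryptate added; 1hr RT; 665/615 nm read.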

The target of assay [14] is D(2) dopamine receptor (Homo sapiens) (UniProt P14416). As to the kind of experiment: Dopamine D2 receptor (DRD2) small molecule agonists, cell-based qHTS assay (AID 1963594). Note: nearly all actives have a fitted effect of over 35% in size. Note: potency is the fitted concentration of half-maximal effect. The essentials:
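cAMP accumulation in DRD2-HEK293 cells measured by HTRF after 1 h detection; compounds added 10 min before NKH477 (200nM […]) forskolin-analogue stimulation, 30 min at room temperature, with Ro20-1724 present at 0.1 mM final.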

The target is the same in assay [15]. As to the kind of experiment: Dopamine D2 receptor (DRD2) small molecule antagonists, cell-based qHTS assay (AID 1963595; active = well fitted inhibition curve with a large enough effect in the signal ratio in the repeat runs, with a control signal flat; the % refers to the signal ratio). The gist of the method:
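Readout: HTRF cAMP, cAMP-d2 competing with cellular cAMP for anti-cAMP cryptate, read after 1 h. Cells: DRD2-HEK293. Conditions: 0.1 mM Ro20-1724, 12 nM quinpirole, 200 nM NKH477, 30 min RT.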

Assay [16] is described as follows: p53 small molecule agonists, cell-based qHTS assay with human liver microsomes (AID 1963577).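 For activation: p53 response element beta-lactamase reporter cells with liver microsomes plus NADPH.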 Note: potency is the fitted concentration of half-maximal effect. The essentials: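 Steps: plate p53RE-bla cells, incubate 5 h at 37 C; add compound in DMSO; add microsomes (0.5 mg/mL final) and NADPH (0.5 mg/mL final); incubate 16 h at 37 C; add LiveBLAzer, 2 h RT; read fluorescence.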
Assay [17] in a line: p53 small molecule agonists, cell-based qHTS assay with rat liver microsomes (AID 1963578). The essentials:
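Metabolic activation is supplied by rat liver microsomes with NADPH (each 0.5 mg/mL final). p53RE-bla cells incubate with compound 16 h at 37 C; reporter activity is measured by LiveBLAzer fluorescence.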

Assay [18] concerns the target Muscarinic acetylcholine receptor M1 (Homo sapiens) (UniProt P11229). The assay can be described thus: Cholinergic receptor muscarinic 1 (CHRM1) small molecule agonists, cell-based qHTS assay (AID 1963589). Note: nearly all actives have a fitted effect of over 35% in size. Note: potency is the fitted concentration of half-maximal effect. The essentials: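 CHO cells stably expressing human CHRM1 were loaded with calcium dye for 1 h at 37 C, then compound was added in agonist mode. Intracellular calcium fluorescence was followed kinetically at 1 s intervals. Fifteen concentrations were tested in three independent runs.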

In assay [19] the target is Beta-2 adrenergic receptor (Homo sapiens) (UniProt P07550). As to the kind of experiment: Adrenergic beta2 receptor (ADRB2) small molecule agonists, cell-based qHTS assay (AID 1963593).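 Note: CHO cells stably overexpressing human ADRB2.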 The essentials:
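CHO cells stably over-expressing ADRB2 were plated overnight at 37C, then dosed with compounds plus a stimulation mix containing 100uM IBMX and 25uM Ro-20-1724 for 0.5hr at room temperature. cAMP was measured by HTRF competition, 1hr.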

Assay [20] in a line: p53 small molecule agonists, cell-based qHTS assay (AID 1963582; active = well fitted activation curve with a large enough effect in the signal ratio in the repeat runs, not every such curve was filed as active; the % refers to the signal ratio). The essentials:
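p53RE-bla reporter cells, compounds added in DMSO after 5 h plating, incubated 16 h at 37 C. Beta-lactamase read via 2 h room-temperature LiveBLAzer B/G FRET substrate, fluorescence intensity.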

D(2) dopamine receptor (Homo sapiens), sequence (P14416 whole entry, looked up): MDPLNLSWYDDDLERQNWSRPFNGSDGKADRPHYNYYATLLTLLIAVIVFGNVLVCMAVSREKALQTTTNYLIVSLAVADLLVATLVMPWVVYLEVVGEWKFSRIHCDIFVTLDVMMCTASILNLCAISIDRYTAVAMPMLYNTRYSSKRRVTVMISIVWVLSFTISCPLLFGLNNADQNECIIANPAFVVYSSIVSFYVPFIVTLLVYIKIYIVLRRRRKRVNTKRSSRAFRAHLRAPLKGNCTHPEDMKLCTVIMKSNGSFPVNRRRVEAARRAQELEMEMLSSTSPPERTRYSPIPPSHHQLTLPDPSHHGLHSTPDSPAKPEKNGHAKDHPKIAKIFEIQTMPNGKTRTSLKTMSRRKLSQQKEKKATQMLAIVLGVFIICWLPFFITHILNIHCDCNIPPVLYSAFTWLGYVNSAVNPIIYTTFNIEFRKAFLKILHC
KiSS-1 receptor (Homo sapiens), sequence (Q969F8 whole entry, looked up): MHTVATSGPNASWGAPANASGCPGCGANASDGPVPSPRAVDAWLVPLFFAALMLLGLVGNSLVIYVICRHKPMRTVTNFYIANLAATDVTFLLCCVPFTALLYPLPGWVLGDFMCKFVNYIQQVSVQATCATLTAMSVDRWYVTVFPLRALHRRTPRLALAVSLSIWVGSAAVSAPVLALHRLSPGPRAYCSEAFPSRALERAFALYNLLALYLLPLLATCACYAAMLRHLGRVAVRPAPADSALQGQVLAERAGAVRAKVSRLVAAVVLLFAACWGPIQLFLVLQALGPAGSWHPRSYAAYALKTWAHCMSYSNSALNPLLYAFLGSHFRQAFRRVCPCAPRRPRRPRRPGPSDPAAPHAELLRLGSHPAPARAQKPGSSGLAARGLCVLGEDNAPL
Muscarinic acetylcholine receptor M1 (Homo sapiens), sequence (P11229 whole entry, looked up): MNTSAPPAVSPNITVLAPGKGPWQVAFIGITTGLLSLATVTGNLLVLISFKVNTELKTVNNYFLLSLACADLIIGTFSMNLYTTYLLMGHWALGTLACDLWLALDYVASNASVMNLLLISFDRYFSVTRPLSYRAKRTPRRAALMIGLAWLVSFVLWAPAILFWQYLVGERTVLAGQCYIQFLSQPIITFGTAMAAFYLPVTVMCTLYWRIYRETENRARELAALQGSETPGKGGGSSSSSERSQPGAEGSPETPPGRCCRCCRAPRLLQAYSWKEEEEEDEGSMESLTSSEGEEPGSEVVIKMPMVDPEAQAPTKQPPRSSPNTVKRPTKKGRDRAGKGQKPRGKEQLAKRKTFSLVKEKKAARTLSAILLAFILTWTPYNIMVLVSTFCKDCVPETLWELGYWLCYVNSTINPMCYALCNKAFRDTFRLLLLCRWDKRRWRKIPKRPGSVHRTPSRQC
Gonadotropin-releasing hormone receptor (Homo sapiens), sequence (P30968 whole entry, looked up): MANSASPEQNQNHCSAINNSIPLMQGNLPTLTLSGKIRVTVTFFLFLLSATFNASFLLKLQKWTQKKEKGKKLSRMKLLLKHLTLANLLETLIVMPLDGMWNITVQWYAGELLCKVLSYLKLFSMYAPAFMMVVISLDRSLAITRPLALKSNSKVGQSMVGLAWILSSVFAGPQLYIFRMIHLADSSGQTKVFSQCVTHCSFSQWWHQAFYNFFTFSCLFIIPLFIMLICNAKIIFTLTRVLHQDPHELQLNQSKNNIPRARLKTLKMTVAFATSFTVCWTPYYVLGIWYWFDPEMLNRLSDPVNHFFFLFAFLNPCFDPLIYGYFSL
5-hydroxytryptamine receptor 2A (Homo sapiens), sequence (P28223 whole entry, looked up): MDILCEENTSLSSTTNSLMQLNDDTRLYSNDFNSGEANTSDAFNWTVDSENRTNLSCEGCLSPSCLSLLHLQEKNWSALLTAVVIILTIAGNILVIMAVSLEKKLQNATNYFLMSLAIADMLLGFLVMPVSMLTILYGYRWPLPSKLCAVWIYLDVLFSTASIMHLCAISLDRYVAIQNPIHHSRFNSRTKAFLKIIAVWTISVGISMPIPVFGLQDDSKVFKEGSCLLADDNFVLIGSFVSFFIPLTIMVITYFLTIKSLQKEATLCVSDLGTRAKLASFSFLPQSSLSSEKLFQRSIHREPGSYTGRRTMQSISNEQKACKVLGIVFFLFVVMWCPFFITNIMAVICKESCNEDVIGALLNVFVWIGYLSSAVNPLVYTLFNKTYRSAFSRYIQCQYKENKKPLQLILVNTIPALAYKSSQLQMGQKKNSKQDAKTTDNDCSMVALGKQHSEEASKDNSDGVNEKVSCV
Beta-2 adrenergic receptor (Homo sapiens), sequence (P07550 whole entry, looked up): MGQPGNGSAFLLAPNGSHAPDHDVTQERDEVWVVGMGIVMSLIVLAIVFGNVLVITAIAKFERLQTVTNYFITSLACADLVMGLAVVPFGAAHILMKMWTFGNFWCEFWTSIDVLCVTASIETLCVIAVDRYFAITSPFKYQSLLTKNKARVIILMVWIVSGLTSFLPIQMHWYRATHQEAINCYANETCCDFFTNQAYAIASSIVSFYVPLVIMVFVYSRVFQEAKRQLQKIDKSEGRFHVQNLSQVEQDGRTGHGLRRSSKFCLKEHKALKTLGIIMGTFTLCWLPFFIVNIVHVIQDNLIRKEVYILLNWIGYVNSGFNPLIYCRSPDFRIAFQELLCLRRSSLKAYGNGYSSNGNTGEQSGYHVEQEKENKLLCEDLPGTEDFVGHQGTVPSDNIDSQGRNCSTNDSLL

As to `Cc1[nH]c(=O)n(C(C)(C)C)c(=O)c1Cl`, the Potency entry in assay [1], in [2], in [3], in assay [4], in assay [5] and in assay [6] was “inactive” throughout. Moreover, the Potency entry in assay [7], in assay [8], in assay [9], in assay [10], in [11] and in assay [12] was “inactive” each time. In addition, the Potency result in [13], in assay [14] and in assay [15] was “inactive” in each case.

`CCC(CC)Nc1c([N+](=O)[O-])cc(C)c(C)c1[N+](=O)[O-]`: the Potency entry in assay [1], in [2], in assay [3], in [4], in [16] and in [17] was “inactive” in each case. Also, the Potency entry in assay [5], in [6], in assay [7], in assay [8], in [9] and in assay [10] was “inactive” throughout. Besides, the Potency result in [18], in assay [12], in assay [13], in assay [19], in assay [14] and in assay [15] was “inactive” in each case.

Turning to `S=C1NCCN1`, the Potency entry in [1], in [2], in assay [3], in assay [4], in assay [16] and in assay [5] was “inactive” in each case. Moreover, the Potency result in assay [6], in assay [7], in [20], in [8], in assay [9] and in assay [10] was “inactive” each time. For the same compound, the Potency result in assay [18], in assay [11], in assay [12], in assay [13], in assay [14] and in assay [15] was “inactive” throughout.

Turning to `CCN(CC)C(=O)/C(Cl)=C(\C)OP(=O)(OC)OC`, the Potency entry in [1], in [2], in assay [3], in [4], in [5] and in assay [6] was “inactive” in each case. Moreover, the Potency entry in assay [7], in assay [20], in assay [9], in assay [10], in [18] and in assay [11] was “inactive” in each case. For the same compound, the Potency result in assay [12], in [13], in [19], in assay [14] and in assay [15] was “inactive” each time. For the same compound, the Potency in assay [16] is 1.86 µM (active) and 9.13 µM (active).

With `CCn1cc[n+](C)c1C`, the Potency result in assay [1], in assay [2], in assay [3], in assay [4], in assay [5] and in assay [6] was “inactive” each time. Moreover, the Potency result in assay [7], in assay [9], in assay [10], in assay [18], in assay [11] and in [12] was “inactive” throughout. Moreover, the Potency entry in [13], in [19] and in assay [15] was “inactive” throughout.

Consider `C=CC(=O)OCCO`, for which the Potency result in [1], in [2], in assay [3], in [4], in [16] and in assay [17] was “inactive” throughout. Further, the Potency result in [5], in assay [6], in assay [20], in [8], in assay [10] and in assay [18] was “inactive” throughout. The Potency entry in assay [11], in [12], in [13], in assay [14] and in assay [15] was “inactive” each time.

Regarding `C[CH2][Hg][S]c1ccccc1C(=O)O`, the Potency in assay [1] is 1.22 µM (active) and 5.96 µM (active); in assay [2], 38.9 µM (active); in [5], 10.2 µM (active) and 11.2 µM (active); in [7], 10.2 µM (active) and 11.2 µM (active); in assay [8], 18.8 µM (active); in assay [9] it was 43.6 µM (active) and 21.3 µM (active). For the same compound, the Potency was 54.9 µM (active) and 19 µM (active) in assay [18]; 27.3 µM (active) and inactive in assay [13]; 16.6 µM (active) in assay [14]. Also, the Potency result in assay [3], in [4], in assay [16], in assay [17], in assay [10] and in assay [15] was “inactive” in each case.

For `OCC(Cl)CCl` (centres undefined), the Potency result in [1], in [2], in assay [3], in assay [4], in assay [16] and in assay [17] was “inactive” throughout. Also, the Potency entry in assay [5], in assay [7], in [20], in [8], in assay [9] and in [18] was “inactive” each time. The Potency result in [11], in assay [12], in [13], in assay [19], in assay [14] and in [15] was “inactive” in each case.
